Values without a mark were called inactive. For some of these results: Entries with a potency or affinity are not part of this list. The source made the active and inactive calls. Unless noted, no rule for the calls is given here.

The nature of assay [1]: antimalarial activity against Dd2 strain (AID 2302;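 active = growth inhibition above 50% at the single 2 µM test dose, taken to imply half-maximal potency below 2 µM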;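 also: 0% = DMSO untreated growth and 100% = chloroquine plus artemisinin killed control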). The conditions noted are these: P. falciparum Dd2 in RBCs, LDH growth readout, 72 h; at 2 µM; active compounds read high.
A short description of assay [2]: HepG2 cytotoxicity, primary screen, cytotoxicity control for P. falciparum antimalarial project, cell-based, ATP luminescence (AID 2303;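 active = inhibition above 50%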;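 also: 0% = DMSO wells and 100% = digitonin-killed cells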). The conditions noted are these: HepG2 viability, 24-48 h, at 10 µM, active compounds read high.
For assay [3], the target named is L-lactate dehydrogenase (Plasmodium falciparum (isolate CDC / Honduras)) (UniProt Q27743). The assay can be described thus: PfLDH activity inhibition – cell lysate, 3D7 strain, counter-screen for P. falciparum growth inhibition project (AID 2304).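 Also: 0% = vehicle and 100% = reference inhibitor.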 The conditions noted are these: P. falciparum 3D7 crude extract, LDH APAD/NBT absorbance; at 2 µM; active compounds read high.
Chain of L-lactate dehydrogenase (Plasmodium falciparum (isolate CDC / Honduras)) (Q27743 whole entry, looked up): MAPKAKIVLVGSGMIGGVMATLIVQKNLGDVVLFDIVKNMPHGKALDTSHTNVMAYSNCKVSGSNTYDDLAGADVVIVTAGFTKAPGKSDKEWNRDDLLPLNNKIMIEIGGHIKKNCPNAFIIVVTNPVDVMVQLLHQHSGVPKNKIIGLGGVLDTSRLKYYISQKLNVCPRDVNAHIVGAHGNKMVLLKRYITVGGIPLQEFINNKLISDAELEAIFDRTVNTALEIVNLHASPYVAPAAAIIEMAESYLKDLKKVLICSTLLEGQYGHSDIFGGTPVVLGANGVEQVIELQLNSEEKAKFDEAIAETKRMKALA

Assay [4] is described as follows: inhibition of 3D7 malaria parasite growth – strain 3D7 (AID 2306).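 Also: 0% = DMSO wells and 100% = chloroquine plus artemisinin control wells.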 Conditions: P. falciparum 3D7 erythrocytic growth, LDH absorbance, 72 h; at 2 µM; active compounds read high.
Assay [5] addresses Calcium-dependent protein kinase 1 (Plasmodium falciparum (isolate 3D7)) (UniProt P62344). Nature of the assay: PfCDPK1 kinase inhibitors, biochemical, TCAMS library (AID 1159585; cut-off not given, nearly all actives have IC50 up to about 0.98 µM;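 also: inhibitors leave more ATP so luminescence rises with inhibition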). Conditions: recombinant PfCDPK1, Kinase-Glo ATP depletion luminescence.
In assay [6] the target is Plasmodium falciparum protein kinase 6 (PK6, PF3D7_1337100) (UniProt Q8IDW1). The assay can be described thus: PfPK6 kinase inhibitors, biochemical, TCAMS library (AID 1159586). Conditions: recombinant PfPK6, Kinase-Glo ATP depletion luminescence.
Chain of Plasmodium falciparum protein kinase 6 (PK6, PF3D7_1337100) (Q8IDW1 1-305): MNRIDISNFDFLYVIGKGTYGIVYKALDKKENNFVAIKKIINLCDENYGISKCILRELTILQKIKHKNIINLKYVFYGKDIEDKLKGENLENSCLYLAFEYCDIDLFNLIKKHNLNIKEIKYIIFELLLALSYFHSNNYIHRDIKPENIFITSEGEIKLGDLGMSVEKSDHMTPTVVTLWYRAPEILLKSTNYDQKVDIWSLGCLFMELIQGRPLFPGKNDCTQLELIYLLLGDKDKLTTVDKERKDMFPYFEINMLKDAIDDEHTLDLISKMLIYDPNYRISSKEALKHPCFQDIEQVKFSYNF
Assay [7] addresses Protein kinase 7 (PK7), Plasmodium falciparum 3D7 (PF3D7_0213400) (UniProt Q7YTF7). Nature of the assay: inhibition of Plasmodium PK7 catalytic activity – biochemical, TCAMS antimalarial set, Kinase-Glo luminescence (AID 1159587). The conditions noted are these: recombinant PfPK7, Kinase-Glo ATP depletion luminescence.
The target of assay [8] is Calcium-dependent protein kinase 4 (Plasmodium falciparum (isolate 3D7)) (UniProt Q8IBS5). The assay can be described thus: PfCDPK4 kinase inhibitors, biochemical, TCAMS library (AID 1159588; cut-off not given, nearly all actives have IC50 up to about 0.91 µM). Conditions: recombinant PfCDPK4, Kinase-Glo ATP depletion luminescence.
Chain of Calcium-dependent protein kinase 4 (Plasmodium falciparum (isolate 3D7)) (Q8IBS5 whole entry, looked up): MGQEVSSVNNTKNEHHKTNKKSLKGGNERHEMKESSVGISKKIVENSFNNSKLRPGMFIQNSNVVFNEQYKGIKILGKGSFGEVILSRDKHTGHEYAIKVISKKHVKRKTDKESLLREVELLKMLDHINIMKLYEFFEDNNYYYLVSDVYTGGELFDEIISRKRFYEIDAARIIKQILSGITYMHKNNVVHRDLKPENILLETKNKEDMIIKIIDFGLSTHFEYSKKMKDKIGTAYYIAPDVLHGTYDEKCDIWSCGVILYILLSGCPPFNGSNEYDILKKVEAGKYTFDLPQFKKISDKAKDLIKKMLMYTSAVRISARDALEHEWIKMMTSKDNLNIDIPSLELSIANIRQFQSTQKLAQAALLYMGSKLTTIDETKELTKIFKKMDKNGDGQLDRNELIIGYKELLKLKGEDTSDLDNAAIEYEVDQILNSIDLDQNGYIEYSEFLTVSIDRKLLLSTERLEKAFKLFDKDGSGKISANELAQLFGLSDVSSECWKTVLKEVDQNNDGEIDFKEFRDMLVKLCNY

Chain of Protein kinase 7 (PK7), Plasmodium falciparum 3D7 (PF3D7_0213400) (Q7YTF7 1-343): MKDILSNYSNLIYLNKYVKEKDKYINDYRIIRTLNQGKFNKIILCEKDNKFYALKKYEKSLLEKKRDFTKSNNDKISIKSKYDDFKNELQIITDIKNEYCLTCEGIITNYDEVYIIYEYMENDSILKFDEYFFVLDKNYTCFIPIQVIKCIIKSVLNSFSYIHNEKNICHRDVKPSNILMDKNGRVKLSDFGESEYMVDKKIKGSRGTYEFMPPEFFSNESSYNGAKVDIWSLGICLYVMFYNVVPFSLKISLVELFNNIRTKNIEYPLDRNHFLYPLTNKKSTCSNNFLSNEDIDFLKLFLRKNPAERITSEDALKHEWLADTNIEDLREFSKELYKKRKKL
Chain of Calcium-dependent protein kinase 1 (Plasmodium falciparum (isolate 3D7)) (P62344 whole entry, looked up): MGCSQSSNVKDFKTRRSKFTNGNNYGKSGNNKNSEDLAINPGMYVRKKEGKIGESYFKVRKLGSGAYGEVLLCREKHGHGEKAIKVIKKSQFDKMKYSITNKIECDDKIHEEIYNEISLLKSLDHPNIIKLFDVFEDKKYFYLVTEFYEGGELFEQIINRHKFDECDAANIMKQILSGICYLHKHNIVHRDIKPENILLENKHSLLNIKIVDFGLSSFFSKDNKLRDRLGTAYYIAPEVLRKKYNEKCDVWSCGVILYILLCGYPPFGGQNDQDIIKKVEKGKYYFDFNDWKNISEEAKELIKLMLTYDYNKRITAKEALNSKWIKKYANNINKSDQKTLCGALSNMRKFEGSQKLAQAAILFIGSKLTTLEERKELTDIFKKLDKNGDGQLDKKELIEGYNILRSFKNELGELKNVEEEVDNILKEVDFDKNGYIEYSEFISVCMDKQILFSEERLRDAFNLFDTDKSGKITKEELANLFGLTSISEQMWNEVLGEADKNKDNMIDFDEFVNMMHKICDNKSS

For the compound `Cc1cccc2[nH]c(-c3cccc(-c4cccc(CNCCc5ccncc5)c4)c3)nc12`, the growth inhibition in assay [1] was 99% (active); in assay [4], 101% (active). Further, the inhibition is 20% in assay [2] and -2% in assay [3]. The result in assay [5], in assay [6], in assay [7] and in assay [8] was inactive.

For `O=C(O)C1CC(=O)N(c2ccc(Cl)cc2)C1` (stereo not given), the growth inhibition is 33% in assay [1] and 97% (active) in assay [4]. The inhibition in assay [2] is 51% (active); in assay [3] it was 6%. Moreover, the result in assay [5], in assay [6], in assay [7] and in assay [8] was inactive.

Regarding `COc1cc2nc(N3CCC(CNC(=O)c4ccc(-c5ccc(C(=O)N(C)C)cc5)c(OCCO)c4)CC3)nc(N)c2cc1OC`, the growth inhibition is 18% in assay [1] and 96% (active) in assay [4]. Moreover, the inhibition in assay [2] is 10%; in assay [3], -3%. Further, the outcome in assay [5], in assay [6], in assay [7] and in assay [8] was inactive.

For `Cc1cc(N[C@@H](Cc2ccccc2)C(=O)NCc2cccc(F)c2)nc(NCCc2cccs2)n1`, the growth inhibition is 22% in assay [1] and 99% (active) in assay [4]. Besides, the inhibition in assay [2] was 9%; in assay [3], 2%. The outcome in assay [5], in assay [6], in assay [7] and in assay [8] was inactive.

For `O=C(COC(=O)c1cccc(S(=O)(=O)N2CCc3ccccc32)c1)NNC(=O)c1cccs1`, the growth inhibition in assay [1] is 4%; in assay [4] it was 96% (active). Also, the inhibition was 4% in assay [2] and 3% in assay [3]. For the same compound, the result in assay [5], in assay [6], in assay [7] and in assay [8] was inactive.

As for `CCCCCCCCn1ccc(=N)cc1`, the growth inhibition was 84% (active) in assay [1] and 91% (active) in assay [4]. The inhibition in assay [2] was 49%; in assay [3], -5%. Also, the outcome in assay [5], in assay [6], in assay [7] and in assay [8] was inactive.

Regarding `CC(=O)Nc1ncc(C(=O)Nc2cccc(-c3cccc(-c4nc5ccc(C(F)(F)F)cc5[nH]4)c3)c2)s1`, the growth inhibition in assay [1] is 99% (active); in assay [4] it was 101% (active). The inhibition was 76% (active) in assay [2] and 3% in assay [3]. Further, the result in assay [5], in assay [6], in assay [7] and in assay [8] was inactive.

Turning to `N#Cc1ccc(CN2CCCN(Cc3cccc(NC(=O)c4ccc(-c5ccccc5)cc4)c3)CC2)cc1`, the growth inhibition in assay [1] is 12%; in assay [4], 88% (active). For the same compound, the results for the inhibition in assay [2] and in assay [3] were 33% and 0%, respectively. Besides, the result in assay [5], in assay [6], in assay [7] and in assay [8] was inactive.

Turning to `CCCC[C@H](NC(=O)OC(C)(C)C)C(=O)Nc1ccc(Cc2ccc(NC(=O)[C@H](CCCC)NC(=O)OC(C)(C)C)cc2)cc1`, the growth inhibition was 71% (active) in assay [1] and 95% (active) in assay [4]. The results for the inhibition in assay [2] and in assay [3] were 5% and 3%, respectively. Moreover, the outcome in assay [5], in assay [6], in assay [7] and in assay [8] was inactive.

For the compound `O=C(Nc1cccc(CN2CCCN(Cc3ncc[nH]3)CC2)c1)c1ccc(-c2ccccc2)cc1`, the figures for the growth inhibition in assay [1] and in assay [4] were 56% (active) and 101% (active), respectively. Moreover, the inhibition is 23% in assay [2] and -5% in assay [3]. Besides, the outcome in assay [5], in assay [6], in assay [7] and in assay [8] was inactive.

In the case of `c1ccc2c(C3CCN(CCCCOc4ccc5c(c4)CCN(C4CCC4)CC5)CC3)c[nH]c2c1`, the growth inhibition in assay [1] was 100% (active); in assay [4], 102% (active). Also, the inhibition in assay [2] was 80% (active); in assay [3], -3%. The result in assay [5], in assay [6], in assay [7] and in assay [8] was inactive.

Consider `CCOC(=O)c1cccc(N/C(N)=N/c2nc(C)cc(NCCc3ccccc3)n2)c1`, for which the growth inhibition in assay [1] was 72% (active); in assay [4], 102% (active). Besides, the inhibition in assay [2] was 21%; in assay [3], -6%. Further, the result in assay [5], in assay [6], in assay [7] and in assay [8] was inactive.

For `Cc1cc(C(=O)CN2C(=O)NC(C)(c3cccc4ccccc34)C2=O)c(C)n1Cc1ccco1` (stereo not given), the values for the growth inhibition in assay [1] and in assay [4] were 23% and 90% (active), respectively. The figures for the inhibition in assay [2] and in assay [3] were -2% and 0%, respectively. Moreover, the result in assay [5], in assay [6], in assay [7] and in assay [8] was inactive.

As to `C(=N\Nc1nccc2sc(-c3cccnc3)cc12)/c1ccncc1`, the growth inhibition was 94% (active) in assay [1] and 101% (active) in assay [4]. In addition, the figures for the inhibition in assay [2] and in assay [3] were 65% (active) and 7%, respectively. In addition, the outcome in assay [5], in assay [6], in assay [7] and in assay [8] was inactive.

As for `O=C(NCc1cccc(F)c1)Nc1cccc(-c2ccc(-c3nc4ccc(C(F)(F)F)cc4[nH]3)cc2)c1`, the growth inhibition in assay [1] was 20%; in assay [4] it was 98% (active). The inhibition in assay [2] was 50% (active); in assay [3], -4%. Moreover, the result in assay [5], in assay [6], in assay [7] and in assay [8] was inactive.

In the case of `COc1ccc2nccc(N3CCC(CCNCc4ccc5c(n4)NC(=O)CO5)CC3)c2c1`, the growth inhibition in assay [1] was 50% (active); in assay [4], 101% (active). Besides, the inhibition in assay [2] is 22%; in assay [3], -1%. For the same compound, the result in assay [5], in assay [6], in assay [7] and in assay [8] was inactive.

With `Cc1cc(N2CCN(C)CC2)nc2ccc(NC(=O)c3cccc(N(C)C)c3)cc12`, the growth inhibition in assay [1] was 23%; in assay [4] it was 85% (active). Further, the inhibition is 9% in assay [2] and 4% in assay [3]. Also, the result in assay [5], in assay [6], in assay [7] and in assay [8] was inactive.

Take `COc1ccc(Nc2c3ccc(Cl)cc3nc3ccc(OC)cc23)cc1`: the growth inhibition in assay [1] is 99% (active); in assay [4], 94% (active). In addition, the inhibition is 14% in assay [2] and 3% in assay [3]. Also, the result in assay [5], in assay [6], in assay [7] and in assay [8] was inactive.

In the case of `c1cc(-c2ccc(CNCCCn3ccnc3)cc2)cc(-c2nc3ccccc3[nH]2)c1`, the figures for the growth inhibition in assay [1] and in assay [4] were 100% (active) and 101% (active), respectively. The inhibition in assay [2] was 17%; in assay [3] it was 5%. Also, the result in assay [5], in assay [6], in assay [7] and in assay [8] was inactive.

For `CN=C(N)c1ccc(NC(=O)Nc2ccc(C(N)=NC)cc2)cc1`, the growth inhibition in assay [1] is 71% (active); in assay [4], 84% (active). The inhibition is -5% in assay [2] and -2% in assay [3]. The outcome in assay [5], in assay [6], in assay [7] and in assay [8] was inactive.

The record behind these values is PubChem BioAssay.
